Experimental data reported in PubChem BioAssay.
Measured potencies and affinities stand elsewhere. Records with an inconclusive call do not appear. Activity calls are given as the source filed them. The rule behind the calls is not given here.

Experiment: IGROV1 ovarian cancer cell cytotoxicity, dose response, PAX8 inhibitor project, plate reader, dry powder samples (AID 743043);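 note: more negative means fewer viable cells or more cytotoxicity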
Details: series mostly up to 35 µM

| Structure (SMILES) | outcome |
| --- | --- |
| C[C@H]1CCCCO[C@H](CN(C)Cc2ccc(Cl)c(Cl)c2)[C@@H](C)CN([C@@H](C)CO)C(=O)c2cc(NC(=O)Nc3ccc(F)cc3)ccc2O1 | inactive |
| C[C@@H]1CN([C@@H](C)CO)C(=O)c2c(c3ccccc3n2C)-c2ccccc2CO[C@H]1CN(C)C(=O)Nc1ccc2c(c1)OCO2 | inactive |
| C[C@@H]1CCCCO[C@H](CN(C)Cc2ccc(C(F)(F)F)cc2)[C@H](C)CN([C@@H](C)CO)C(=O)c2cc(NC(=O)Nc3ccc(F)cc3)ccc2O1 | inactive |
| C[C@H](CO)N1C[C@H](C)[C@H](CN(C)S(=O)(=O)c2cccs2)OCCCC[C@H](C)Oc2ccc(NC(=O)NC3CCCCC3)cc2C1=O | inactive |
| C[C@H]1CCCCO[C@@H](CN(C)S(=O)(=O)c2cccs2)[C@@H](C)CN([C@@H](C)CO)C(=O)c2cc(NC(=O)NC3CCCCC3)ccc2O1 | inactive |
| C[C@@H]1CN([C@H](C)CO)C(=O)c2cc(NS(=O)(=O)c3ccc(F)cc3)ccc2O[C@@H]1CN(C)Cc1ccc(C(F)(F)F)cc1 | inactive |
| C[C@@H]1CCCCO[C@H](CN(C)C(=O)Cc2ccccc2)[C@H](C)CN([C@@H](C)CO)C(=O)c2cc(NC(=O)Nc3ccc(C(F)(F)F)cc3)ccc2O1 | inactive |
| C[C@H](CO)N1C[C@H](C)[C@@H](CN(C)C(=O)NC2CCCCC2)Oc2cc(C#Cc3ccc(F)cc3)ccc2S1(=O)=O | inactive |
| C[C@@H]1CCCCO[C@H](CN(C)C)[C@H](C)CN([C@H](C)CO)C(=O)c2cc(NC(=O)Nc3cccc4ccccc34)ccc2O1 | inactive |
| C[C@@H]1CCCCO[C@@H](CN(C)S(=O)(=O)c2ccc(Cl)cc2)[C@H](C)CN([C@@H](C)CO)C(=O)c2cc(NS(=O)(=O)c3ccc(Cl)cc3)ccc2O1 | inactive |
| C[C@H](CO)N1C[C@H](C)[C@@H](CN(C)Cc2ccc(Oc3ccccc3)cc2)OCc2ccccc2-c2c(n(C)c3ccccc23)C1=O | inactive |
| C[C@@H]1CN([C@@H](C)CO)C(=O)c2cc(NC(=O)Nc3ccc4c(c3)OCO4)ccc2O[C@@H]1CN(C)C(=O)Nc1ccc(C(F)(F)F)cc1 | inactive |
| C[C@@H]1CN([C@@H](C)CO)C(=O)c2cc(NS(=O)(=O)c3ccccc3)ccc2O[C@@H](C)CCCCO[C@@H]1CN(C)Cc1ccc(C(F)(F)F)cc1 | inactive |
| C[C@@H]1CN([C@@H](C)CO)C(=O)Cc2cc(NC(=O)Nc3ccc(C(F)(F)F)cc3)ccc2O[C@H]1CN(C)S(=O)(=O)c1ccc(F)cc1 | inactive |
| C[C@@H]1CCCCO[C@H](CN(C)Cc2ccc(C(F)(F)F)cc2)[C@H](C)CN([C@H](C)CO)C(=O)c2cc(NC(=O)Nc3ccc(F)cc3)ccc2O1 | inactive |
| CN1c2ccc(C#Cc3cccnc3)cc2[C@@H]2[C@@H](CCN2C(=O)Cc2cccnc2)[C@@H]1CO | inactive |
| COc1ccc(NC(=O)Nc2ccc3c(c2)C(=O)N([C@@H](C)CO)C[C@@H](C)[C@@H](CN(C)Cc2ccc(C(F)(F)F)cc2)OCCCC[C@@H](C)O3)cc1 | inactive |
| O=C(Nc1ccc(C(F)(F)F)cc1)N1C[C@@H]2N[C@H](C1)C2c1ccc(-c2ccccc2)cc1 (stereo not given in full) | inactive |
| C[C@H]1CN([C@@H](C)CO)C(=O)CCCn2nncc2CO[C@@H]1CN(C)C(=O)Nc1ccc(-c2cccs2)cc1 | inactive |
| CCCN(C)C[C@H]1OCCCC[C@@H](C)Oc2ccc(NC(=O)c3ccccc3)cc2C(=O)N([C@H](C)CO)C[C@H]1C | inactive |
| CC(C)CC#Cc1ccc2c(c1)O[C@@H](CN(C)Cc1ccncc1)[C@H](C)CN([C@@H](C)CO)S2(=O)=O | inactive |
| C[C@@H]1CN([C@H](C)CO)C(=O)c2cc(NC(=O)Nc3ccc(F)cc3)ccc2O[C@@H](C)CCCCO[C@H]1CN(C)C(=O)Nc1ccc(F)cc1 | inactive |
| Cc1ccc(S(=O)(=O)N(C)C[C@H]2OCCCC[C@@H](C)Oc3ccc(NS(=O)(=O)c4ccc(F)cc4)cc3C(=O)N([C@@H](C)CO)C[C@H]2C)cc1 | inactive |
| C[C@H]1CCCCO[C@@H](CN(C)C)[C@@H](C)CN([C@@H](C)CO)C(=O)c2cc(NC(=O)Nc3ccc(C(F)(F)F)cc3)ccc2O1 | inactive |
| Cc1ccc(S(=O)(=O)Nc2ccc3c(c2)C(=O)N([C@@H](C)CO)C[C@@H](C)[C@@H](CN(C)Cc2ccc(C(F)(F)F)cc2)OCCCC[C@@H](C)O3)cc1 | inactive |
